We go through 15 compounds from the supplement of paper PMC10646978.

± gives the standard deviation.

Conditions in all cases: modulator concentration 10 µM
In experiment [1] the test system is RAW-Dual (murine macrophage reporter line). The experiment in a line: NF-kB reporter (SEAP) activity fold change vs agonist alone; higher = enhanced NF-kB activity. The procedure, abridged:
(§1)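 RAW-Dual murine macrophage reporter cells were plated at 50 000 per well in 384-well plates, pin-transferred compound to 10 μM final, and pre-incubated for 1 hour at 37 °C before a PRR agonist was added and the cells incubated overnight. NF-κB activity was read from supernatant SEAP with QUANTI-Blue at 620 nm absorbance, and IRF activity from Lucia luciferase with QUANTI-Luc by luminescence. Each signal was expressed as fold change by dividing by the mean agonist-only control on the same plate. Two replicate plates were averaged, with errors obtained by propagation.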

Experiment [2] has the same test system. Briefly: IRF reporter (Lucia luciferase) activity fold change vs agonist alone; higher = enhanced IRF activity. The procedure, abridged:
as §1

The test system is the same in experiment [3]. The experiment in a line: viability score (confluency relative to resting cells, overnight) (fraction); higher = more viable, active = viable (0.7 or more). Put shortly:
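Compound was added at a final 10 μM to RAW-Dual macrophages in 384-well plates and left overnight. Confluency was imaged with IncuCyte, and two masks were generated in IncuCyte software over all imaged wells. Each viability score is confluency relative to resting cells, and a compound met the cutoff only when both masks were above 70% of resting cells.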

[4] abbreviates: agonist: CpG ODN 1826 0.5 ug/mL.

`N#Cc1c(N=Cc2ccc(O)cc2)sc2c1CCCC2`: the NF-kB reporter is 0.688 ± 0.055 in experiment [1] (setting [4]), 0.94 ± 0.069 in experiment [1] (agonist: LPS 0.1 ug/mL) and 0.979 ± 0.11 in experiment [1] (agonist: MPLA […]). The IRF reporter in experiment [2] (agonist: 3'3'-cGAMP 10 ug/mL) is 0.713 ± 0.049; in experiment [2] (agonist: LPS 0.1 ug/mL) it was 1.17 ± 0.22; in experiment [2] (agonist: MPLA […]), 1.23 ± 0.24. In experiment [3], the viability score is 0.997 (active).
For the compound `CCOC(=O)OC(C)OC1=C(C(=O)Nc2ccccn2)N(C)S(=O)(=O)c2ccccc21` (stereo not given), the NF-kB reporter in experiment [1] (setting [4]) was 1.12 ± 0.15; in experiment [1] (agonist: LPS 0.1 ug/mL), 1.28 ± 0.25; in experiment [1] (agonist: MPLA […]) it was 0.995 ± 0.056. Further, the IRF reporter is 0.948 ± 0.029 in experiment [2] (agonist: 3'3'-cGAMP 10 ug/mL), 1.37 ± 0.34 in experiment [2] (agonist: LPS 0.1 ug/mL) and 1.32 ± 0.12 in experiment [2] (agonist: MPLA […]). In addition, in experiment [3], the viability score was 0.989 (active).
Regarding `CC1CC(OC(=O)C(O)c2ccccc2)CC(C)(C)N1C` (stereo not given) [Prestw-794], the NF-kB reporter was determined as 1.07 ± 0.17 in experiment [1] (setting [4]), 1.25 ± 0.12 in experiment [1] (agonist: LPS 0.1 ug/mL) and 1.02 ± 0.08 in experiment [1] (agonist: MPLA […]). Moreover, the figures for the IRF reporter in experiment [2] (agonist: 3'3'-cGAMP 10 ug/mL), in experiment [2] (agonist: LPS 0.1 ug/mL) and in experiment [2] (agonist: MPLA […]) were 0.97 ± 0.027, 1.09 ± 0.2 and 1.22 ± 0.15, respectively. Besides, the viability score in experiment [3] is 1 (active).
As for `Cc1ccccc1CNC(=O)CN(c1cccc(C(F)(F)F)c1)S(C)(=O)=O`, the values for the NF-kB reporter in experiment [1] (setting [4]), in experiment [1] (agonist: LPS 0.1 ug/mL) and in experiment [1] (agonist: MPLA […]) were 1.11 ± 0.097, 1.07 ± 0.11 and 1.03 ± 0.041, respectively. Moreover, the IRF reporter turned out to be 0.956 ± 0.095 in experiment [2] (agonist: 3'3'-cGAMP 10 ug/mL), 1.11 ± 0.13 in experiment [2] (agonist: LPS 0.1 ug/mL) and 1.03 ± 0.24 in experiment [2] (agonist: MPLA […]). Also, the viability score in experiment [3] was 1 (active).
As for `CC1CC2(NC(=O)NC2=O)C(C)CN1C` (stereo not given), the figures for the NF-kB reporter in experiment [1] (setting [4]), in experiment [1] (agonist: LPS 0.1 ug/mL) and in experiment [1] (agonist: MPLA […]) were 0.933 ± 0.061, 1.01 ± 0.088 and 0.87 ± 0.053, respectively. Besides, the IRF reporter in experiment [2] (agonist: 3'3'-cGAMP 10 ug/mL) turned out to be 0.99 ± 0.034; in experiment [2] (agonist: LPS 0.1 ug/mL), 1.34 ± 0.2; in experiment [2] (agonist: MPLA […]), 1.21 ± 0.15. Moreover, in experiment [3], the viability score was 1 (active).
With `COc1ccc2c(c1)c(CC(=O)OCC(=O)O)c(C)n2C(=O)c1ccc(Cl)cc1`, the figures for the NF-kB reporter in experiment [1] (setting [4]), in experiment [1] (agonist: LPS 0.1 ug/mL) and in experiment [1] (agonist: MPLA […]) were 0.844 ± 0.16, 1.06 ± 0.33 and 0.835 ± 0.053, respectively. In addition, the IRF reporter in experiment [2] (agonist: 3'3'-cGAMP 10 ug/mL) came out at 0.938 ± 0.029; in experiment [2] (agonist: LPS 0.1 ug/mL), 1.15 ± 0.25; in experiment [2] (agonist: MPLA […]) it was 1.07 ± 0.11. Further, in experiment [3], the viability score was 0.985 (active).
On to `CCOC(=O)N1CCN(C(=O)C2CCN(Cc3ccc(C)o3)CC2)CC1`, for which the NF-kB reporter in experiment [1] (setting [4]) stood at 0.941 ± 0.15; in experiment [1] (agonist: LPS 0.1 ug/mL), 1.04 ± 0.089; in experiment [1] (agonist: MPLA […]) it was 0.98 ± 0.08. Further, the IRF reporter was determined as 1.02 ± 0.051 in experiment [2] (agonist: 3'3'-cGAMP 10 ug/mL), 1.26 ± 0.3 in experiment [2] (agonist: LPS 0.1 ug/mL) and 1.41 ± 0.3 in experiment [2] (agonist: MPLA […]). The viability score in experiment [3] was 0.991 (active).
For the compound `Cc1ccc2nc(NC(=O)CSc3nc4c(c(=O)n3-c3ccccc3)SCC4)sc2c1`, the NF-kB reporter in experiment [1] (setting [4]) was 0.845 ± 0.11; in experiment [1] (agonist: LPS 0.1 ug/mL), 0.887 ± 0.1; in experiment [1] (agonist: MPLA […]) it was 0.853 ± 0.081. The IRF reporter was 0.662 ± 0.021 in experiment [2] (agonist: 3'3'-cGAMP 10 ug/mL), 1.16 ± 0.14 in experiment [2] (agonist: LPS 0.1 ug/mL) and 1.27 ± 0.18 in experiment [2] (agonist: MPLA […]). Moreover, the viability score in experiment [3] is 1.02 (active).
Consider `OCCSCCc1ccncc1`, for which the NF-kB reporter in experiment [1] (setting [4]) worked out at 1.03 ± 0.083; in experiment [1] (agonist: LPS 0.1 ug/mL) it was 1.05 ± 0.086; in experiment [1] (agonist: MPLA […]), 1.01 ± 0.047. Moreover, the figures for the IRF reporter in experiment [2] (agonist: 3'3'-cGAMP 10 ug/mL), in experiment [2] (agonist: LPS 0.1 ug/mL) and in experiment [2] (agonist: MPLA […]) were 1.02 ± 0.23, 0.995 ± 0.07 and 1.02 ± 0.17, respectively. In experiment [3], the viability score is 1 (active).
In the case of `CCCN1CCC(NCCc2cccc(Cl)c2)CC1`, the NF-kB reporter amounted to 0.11 ± 0.018 in experiment [1] (setting [4]), 0.9 ± 0.14 in experiment [1] (agonist: LPS 0.1 ug/mL) and 1.18 ± 0.091 in experiment [1] (agonist: MPLA […]). Also, the values for the IRF reporter in experiment [2] (agonist: 3'3'-cGAMP 10 ug/mL), in experiment [2] (agonist: LPS 0.1 ug/mL) and in experiment [2] (agonist: MPLA […]) were 0.704 ± 0.045, 1.13 ± 0.18 and 1.13 ± 0.17, respectively. Also, the viability score in experiment [3] is 1 (active).
`CCc1cc(=O)oc2cc(OCC(=O)OC(C)C)ccc12`: the NF-kB reporter in experiment [1] (setting [4]) was determined as 0.827 ± 0.064; in experiment [1] (agonist: LPS 0.1 ug/mL), 0.857 ± 0.042; in experiment [1] (agonist: MPLA […]), 1.11 ± 0.096. Further, the results for the IRF reporter in experiment [2] (agonist: 3'3'-cGAMP 10 ug/mL), in experiment [2] (agonist: LPS 0.1 ug/mL) and in experiment [2] (agonist: MPLA […]) were 1.04 ± 0.048, 1.44 ± 0.096 and 1.73 ± 0.24, respectively. Moreover, the viability score in experiment [3] is 1 (active).
Regarding `CCCCc1oc2ccccc2c1C(=O)c1cc(I)c(OCCN(CC)CC)c(I)c1` [Prestw-409], the values for the NF-kB reporter in experiment [1] (setting [4]), in experiment [1] (agonist: LPS 0.1 ug/mL) and in experiment [1] (agonist: MPLA […]) were 0.41 ± 0.08, 0.977 ± 0.075 and 1.15 ± 0.11, respectively. The IRF reporter in experiment [2] (agonist: 3'3'-cGAMP 10 ug/mL) was found to be 0.574 ± 0.025; in experiment [2] (agonist: LPS 0.1 ug/mL), 1.32 ± 0.2; in experiment [2] (agonist: MPLA […]), 1.51 ± 0.29. In addition, in experiment [3], the viability score is 1.04 (active).
`CC(=O)C1=C(C)OC2(O)c3ccccc3C(=O)C12O` (stereo not given): the figures for the NF-kB reporter in experiment [1] (setting [4]), in experiment [1] (agonist: LPS 0.1 ug/mL) and in experiment [1] (agonist: MPLA […]) were 0.903 ± 0.11, 0.947 ± 0.089 and 1.23 ± 0.13, respectively. Also, the IRF reporter in experiment [2] (agonist: 3'3'-cGAMP 10 ug/mL) came to 0.831 ± 0.029; in experiment [2] (agonist: LPS 0.1 ug/mL) it was 1.02 ± 0.18; in experiment [2] (agonist: MPLA […]), 0.824 ± 0.12. Further, the viability score in experiment [3] was 0.945 (active).
For `CC1(C)Cc2c(sc3nc(SCC(N)=O)n(CCc4ccccc4)c(=O)c23)CO1`, the NF-kB reporter in experiment [1] (setting [4]) came to 0.815 ± 0.07; in experiment [1] (agonist: LPS 0.1 ug/mL), 0.814 ± 0.054; in experiment [1] (agonist: MPLA […]) it was 0.927 ± 0.1. In addition, the IRF reporter amounted to 1.02 ± 0.054 in experiment [2] (agonist: 3'3'-cGAMP 10 ug/mL), 1.24 ± 0.084 in experiment [2] (agonist: LPS 0.1 ug/mL) and 1.3 ± 0.11 in experiment [2] (agonist: MPLA […]). Also, the viability score in experiment [3] is 1.01 (active).
As for `Cc1cc(C)c(S(=O)(=O)N2CCN(C(=O)N(C)C)CC2)c(C)c1`, the NF-kB reporter in experiment [1] (setting [4]) stood at 1.83 ± 0.4; in experiment [1] (agonist: LPS 0.1 ug/mL), 1.21 ± 0.24; in experiment [1] (agonist: MPLA […]) it was 2.12 ± 0.63. The IRF reporter in experiment [2] (agonist: 3'3'-cGAMP 10 ug/mL) worked out at 0.505 ± 0.32; in experiment [2] (agonist: LPS 0.1 ug/mL) it was 0.802 ± 0.48; in experiment [2] (agonist: MPLA […]) it was 0.738 ± 0.31. Also, the viability score in experiment [3] is 0.564 (inactive).
